ClpP mod – qHTS Assay for Activators of ClpP; ATP-dependent Clp protease proteolytic subunit (Bacillus subtilis (strain 168)), P80244; purified B. subtilis ClpP, FRET peptide cleavage, 20 min; Potency, µM (top dose mostly 57.5 µM), for the others: at the top dose activity change, negative = active; hit rate 1.9% among 340,000; AID 651965, 2013; active means well fitted falling curve with a large enough effect; inconclusive means small, poorly fitted or top-dose-only effect; inactive means no such curve, though single readings can be large or run the other way; further: potency means the concentration at half of the fitted maximal effect; the source files actives as falling curves though it sought activators and does not explain the sign; nearly all actives have a fitted effect of over 65% in size
Target sequence (P80244 whole entry, looked up): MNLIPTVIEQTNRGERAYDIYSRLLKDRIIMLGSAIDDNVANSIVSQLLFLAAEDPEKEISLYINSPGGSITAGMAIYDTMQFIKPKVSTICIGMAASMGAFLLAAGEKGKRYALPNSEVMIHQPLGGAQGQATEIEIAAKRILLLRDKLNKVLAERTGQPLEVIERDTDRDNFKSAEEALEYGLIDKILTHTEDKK
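Buffer: 100 mM Tris/HCl pH8, 100 mM KCl, 0.05% low protease BSA, 2.5% glycerol, 0.01% Tween-20. ClpP 10 microg/mL final; 20 min RT; delta FRET normalized to ADEP and DMSO controls.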
gsp agonist – agonists of gsp mutant (McCune-Albright syndrome); gsp mutant cells, cAMP HTRF, 30 min; Potency, µM (highest dose often 76.9 µM), for inactives: top-dose activation (cAMP increase), usual class: activators; hit rate 0.13% among 340,000; AID 624287; active means well fitted activation curve with a large enough effect; inconclusive means small, poorly fitted or top-dose-only effect, or another doubt; inactive means no such curve, though single readings can be large or run the other way; cell line not stated here;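 further: phosphodiesterase inhibitor Ro 20-1724 added with compounds to block cAMP breakdown; potency means the concentration at half of the fitted maximal effect; nearly all actives have a fitted effect of over 60% in size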
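Cells stably selected in G418 were plated at 2000/well, grown 16-24 hr, then given compounds in DMSO with the PDE inhibitor […] (300 uM solution added) for 30 min at 37C; cAMP was read by HTRF.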
RXFP1 ag – agonists of human relaxin receptor RXFP1; Potency, µM (highest dose often 57.5 µM), without a hit: at the top dose activation, actives largely listed as activators; HEK293T-RXFP1 cAMP TR-FRET, 30 min; response scale: percent of porcine relaxin response, buffer zero; hit rate 0.3% among 370,000; Q9HBX9; active means well fitted activation curve with a large enough effect; inconclusive means small, poorly fitted or top-dose-only effect; further: potency means the concentration at half of the fitted maximal effect; on the % scale 0 is the no-effect control and ±100 the full control effect; nearly all actives have a fitted effect of over 60% in size
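HEK293 cells stably expressing RXFP1, treated 30 min at 37C with compounds plus PDE4 inhibitor Ro 20174; cAMP measured by HTRF TR-FRET. Normalized to buffer and 29 nM porcine relaxin; EC50 by Hill fit.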
RXFP1 antag – blocks the human relaxin receptor RXFP1; Q9HBX9; HEK293-RXFP1, relaxin-stimulated cAMP HTRF, 30 min; hits give low values; activity change, negative = inhibition, % at 57.5 µM; hit rate 0.59% among 350,000;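 active means activity change of -60% or lower, but not beyond a set lower limit; inconclusive means change between -60% and -40%, or beyond the set limit; inactive means change above -40%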; further: on the % scale 0 is the no-effect control and ±100 the full control effect
gsp antag – antagonizes gsp, the McCune-Albright syndrome mutation. gsp-mutant cells, cAMP HTRF, 30 min. Potency, µM (top dose mostly 76.9 µM), inactives show top-dose activity change, negative = inhibition, usual class: inhibitors. hit rate 0.4% among 340,000; calls by dose curve; cell line not stated here;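 further: intracellular cAMP measured with PDE inhibitor Ro 20-1724 present during compound exposure; potency means the concentration at half of the fitted maximal effect; on the % scale 0 is the no-effect control and ±100 the full control effect; nearly all actives have a fitted effect of over 65% in size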
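HTRF cAMP read-out (cAMP-d2 plus anti-cAMP antibody-K in lysis buffer, 30 min RT). Before lysis, cells are exposed to compounds with […] for 30 min at 37C in DPBS containing Ca/Mg, BSA and Tween 20.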
pAkt inh – inhibitors of Akt phosphorylation | Neuro2A IGF-stimulated pAkt S473 HTRF, 20 min; hits give low values | activity change, % for hits at 50 µM | hit rate 0.32% among 360,000 | AID 651550; in the data active means activity change below about -80%; inconclusive means mostly about -51% to -80%; further: on the % scale 0 is the no-effect control and ±100 the full control effect
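Single-point screen (50 µM final compound) in Neuro2A cells stimulated 20 min with 6 nM IGF at 37 deg C. After lysis, Ser473-phosphorylated Akt read by HTRF (ex 330 nm, em 615/665 nm) as the 665/615 ratio.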
The depositor's hits bear a star; i = inactive; ? = inconclusive; nt = not tested or not shown; ! = not active in a repeat; [ ] = another dose, or the depositor's remark. Only some compounds are listed: those with a hit (about 2.7% of all), similar ones and a draw of the others.

SMILES | ClpP mod | gsp agonist | RXFP1 ag | RXFP1 antag | gsp antag | pAkt inh
CC1CCN(c2nc(-c3ccccc3O)nc3ccccc23)CC1 | 0% | -5% | 1% | -10 | 0% | nt
Cc1cc(C(=O)N2CCCC(N3CCN(c4cccc(C(F)(F)F)c4)CC3)C2)n[nH]1 (configuration not stated) | 0% | -1% | 2% | 2 | -2% | i
S=C(N/N=C/c1cccs1)NC1CC2CCC1C2 (configuration not stated) | nt | -4%[15.4 µM] | 0% | -67* | 6% | i
OCc1cn(-c2ccccc2)nc1-c1ccc2c(c1)OCCO2 | 28µM* | 20% | 3% | -7 | -17% | i
CCN(CC)CCNC(=O)c1ccc2nc(CCc3ccccc3)oc2c1 | 2% | nt | -4% | nt | nt | nt
COCCNC(=O)C1CCCN(C(=O)c2ccc(SC(F)(F)F)cc2)CC1 (configuration not stated) | 0% | nt | nt | nt | nt | i
O=C(Nc1ccc(S(=O)(=O)N2CCOCC2)cc1)c1cc(-c2cc(Cl)ccc2O)n[nH]1 | 1% | -35% | 1% | -60* | ? | i
Cc1ccc(C2=NOC(=O)/C2=C\C=C\c2ccccc2)cc1 | 32µM* | 12%[15.4 µM] | -2% | -108* | -11% | i
O=C(c1ccc2c(c1)N(Cc1ccccc1)C(=O)c1ccccc1S2)N1CCCC1 | 1% | 5% | -2% | -3 | ? | i
O=C(O)CCC(NC(=O)c1cncc(O)c1)C(=O)O (configuration not stated) | 25µM* | -4% | 2% | 2 | 4% | i
O=C(CCC(=O)c1ccc(Cl)cc1)OCC(=O)c1ccccc1 | 32µM* | 0% | 0% | -15 | 6% | i
COc1ccc(/C=C(/C#N)C(=O)Nc2cc(C)ccc2C)cc1C(=O)O | 25µM* | -35% | 0% | nt | -17% | i
N#CCc1nn2c(-c3ccccc3)ccnc2c1C#N | 4% | ? | 23% | 3 | -12% | i
CC(C)Oc1ccc(C(=O)NC2CCCCC2)cc1 | 2% | -5% | 0% | -7 | -1% | i
CC(C)N(CCCNC(=O)Cn1ncc2c([nH]c3ccccc32)c1=O)Cc1ccccc1 | ? | ? | 1% | -75*! | 10% | i
Cc1c(Cl)cccc1-c1ccc(/C=C(\C#N)c2nc3ccccc3[nH]2)o1 | -1% | nt | 3% | nt | nt | nt
Cc1ccc(Cl)cc1N1CCN(C(=O)Cn2c(-c3cccs3)cc3cc(F)ccc32)CC1 | 8.9µM* | nt | 8% | -14 | nt | nt
CCc1nnc(N/N=C/c2cc(Br)c(O)cc2O)n1N | nt | -17% | 2% | 16 | -24% | i
Cc1nc2ccc(NC(=O)c3ccccc3)cc2s1 | -3% | 31% | 14% | -1 | 4% | i
COC(=O)c1ccccc1S(=O)(=O)N(Cc1cc2ccc(OC)cc2[nH]c1=O)CC1CCCO1 (configuration not stated) | 28µM* | ? | 0% | 3 | -7% | i
COCCn1nnnc1C(C(C)C)N(Cc1cccnc1)Cc1cc2cc(OC)ccc2[nH]c1=O (configuration not stated) | 25µM* | 23% | 3% | 1 | -9% | i
COc1cc(C(=O)OCC(=O)N2CCCC2=O)cc(OC)c1C | -13% | 2% | nt | 0 | 6% | i
COCC(=O)NCCNc1nc2ccc(C)cc2cc1C | 28µM* | ? | 0% | -2 | 8% | i
CN1CCN(CCCN2c3ccccc3Sc3ccc(C(F)(F)F)cc32)CC1 | -12% | ? | 3% | -65*! | 18% | i
Cc1ccc(C)c(NC(=O)CSc2nc3nc(-c4cccs4)cc(C(F)(F)F)c3c(=O)[nH]2)c1 | 4% | 20µM* | ? | -1 | -10% | i
SMILES | ClpP mod | gsp agonist | RXFP1 ag | RXFP1 antag | gsp antag | pAkt inh
CCCCC(O)(c1ccc(F)cc1)C(CN1CCOCC1)c1ccc(Cl)cc1 (configuration not stated) | 1% | -25% | 1% | -77* | -8% | i
Cc1cccnc1NC(=O)c1ccc(NS(=O)(=O)/C=C/c2ccccc2)cc1 | 2% | 17% | 0% | -5 | 10% | i
COc1ccc(NC(=O)c2ccc3c(c2)c(C)c(C)n3Cc2ccc(F)cc2)c(OC)c1 | 22µM* | nt | 1% | -7 | nt | nt
c1ccc2c(c1)NC(c1ccncc1)n1c-2nc2ccccc21 (configuration not stated) | 28µM* | -23% | 4% | 1 | 2% | i
COCCCNC(=O)c1sc2nc(C)c(C(=O)Nc3ccc(Cl)cc3)c(-c3ccc(Br)cc3)c2c1N | 7% | nt | 35µM* | -16 | nt | nt
O=C(c1cc(-c2ccccc2)nc2ccccc12)N1N=C(C(F)F)CC1(O)C(F)F (configuration not stated) | -8% | -3% | 0% | -2 | -7% | ?
CCCC(=O)NC1=C(Cl)C(=O)c2ccccc2C1=O | -1% | -2% | nt | ? | 45µM* | i
CCn1c(SCC(=O)N2CCN(C)CC2)nc2c1c(=O)n(C)c(=O)n2C | nt | ? | 25% | -5 | 3% | i
O=C(O)C1CSC2(c3ccc(Br)cc3)CCC(=O)N12 (configuration not stated) | nt | -21%[15.4 µM] | -1% | -8 | nt | i
CN1CCN(c2c(F)cc3c(=O)c(C(=O)O)cn4c3c2SCC4)CC1 | 28µM* | -20% | 10% | -3 | 5% | i
O=C(NCc1ccc(Cl)cc1)C1CCN(S(=O)(=O)Cc2ccccc2)CC1 | 0% | nt | -2% | 6 | nt | nt
COc1cc(OC)cc(-c2nc3cc(C)ccc3o2)c1 | 25µM* | 16% | 0% | -17 | -18% | i
O=C(OCc1cccc([N+](=O)[O-])c1)c1ccncc1 | 0% | 0% | 7% | -7 | 3% | i
Cc1c(C)c2ccc(OCC(=O)NCCN3CCOCC3)c(C)c2oc1=O | 4% | 7% | 6% | 16 | 2% | i
Oc1c(C=Nc2ccccc2)sc2ccccc12 | nt | 5% | 4% | -70* | -25% | i
Cc1cc(=O)[nH]c2ccc([N+](=O)[O-])cc12 | -1% | nt | nt | nt | nt | nt
Cc1cccc(OCC(=O)Nc2ccc3oc(=O)ccc3c2)c1 | nt | -29% | 2% | -7 | 0% | i
O=C(C[N+]12CN3CN(CN(C3)C1)C2)c1ccc(Cl)cc1 | 0% | nt | nt | nt | nt | nt
CCOc1cc2[nH]c(=S)n(CCN3CCCCC3CC)c(=O)c2cc1OCC (configuration not stated) | 0% | 4% | -1% | -10 | 3% | i
